We go through 116 compounds from PubChem BioAssay AID488969 (Vanderbilt High Throughput Screening Facility, 2010).

Structures are written as SMILES. Over roughly 110,000 compounds, “z-score” has its median near -0.1; the highest 2% begin near 2. Only a selection was taken, and the highest values are over-represented in it overall. Active and inactive are the calls of the source.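 Rule for the calls: active = z-score in the third read window above 3 or below -3; inactive = the rest.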

This assay deals with Metabotropic glutamate receptor 8 (Rattus norvegicus) (UniProt P70579). Nature of the assay: rat mGluR8 modulators via GIRK flux, primary screen, cell-based, thallium flux, HTS (AID 488969). Conditions: HEK293 rat mGluR8, GIRK (G protein-gated inwardly rectifying potassium channel) thallium flux, FluoZin2; at 10 µM; stronger effect = higher value.
Sequence of Metabotropic glutamate receptor 8 (Rattus norvegicus) (P70579 whole entry, looked up): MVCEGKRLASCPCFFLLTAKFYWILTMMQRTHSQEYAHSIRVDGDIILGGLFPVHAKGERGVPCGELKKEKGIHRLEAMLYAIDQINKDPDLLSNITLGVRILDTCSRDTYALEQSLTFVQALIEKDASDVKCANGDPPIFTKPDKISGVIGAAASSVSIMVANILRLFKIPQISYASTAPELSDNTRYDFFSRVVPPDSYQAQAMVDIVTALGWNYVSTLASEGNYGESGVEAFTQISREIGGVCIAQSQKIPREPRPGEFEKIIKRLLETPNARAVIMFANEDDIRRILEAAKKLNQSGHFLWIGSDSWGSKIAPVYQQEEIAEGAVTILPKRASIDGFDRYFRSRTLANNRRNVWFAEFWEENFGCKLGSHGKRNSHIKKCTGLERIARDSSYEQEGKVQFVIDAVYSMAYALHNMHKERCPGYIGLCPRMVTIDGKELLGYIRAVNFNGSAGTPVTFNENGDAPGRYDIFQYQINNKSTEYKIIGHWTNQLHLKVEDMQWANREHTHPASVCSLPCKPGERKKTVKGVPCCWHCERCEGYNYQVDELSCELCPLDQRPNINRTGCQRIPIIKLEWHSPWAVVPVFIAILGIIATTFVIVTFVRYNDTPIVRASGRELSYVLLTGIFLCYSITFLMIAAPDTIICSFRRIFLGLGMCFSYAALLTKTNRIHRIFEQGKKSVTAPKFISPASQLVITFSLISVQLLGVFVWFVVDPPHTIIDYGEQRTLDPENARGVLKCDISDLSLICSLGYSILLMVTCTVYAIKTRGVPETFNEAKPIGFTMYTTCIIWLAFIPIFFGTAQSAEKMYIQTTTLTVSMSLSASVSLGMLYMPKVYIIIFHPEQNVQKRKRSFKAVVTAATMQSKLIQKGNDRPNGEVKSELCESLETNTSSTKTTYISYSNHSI
Take `COCCCn1c(-c2ccc(OC)cc2)cc(C(=O)NC2CCCCCCC2)c1C`: the z-score worked out at -0.648.
With `CCCCCCCC(=O)NC(Oc1ccccc1[N+](=O)[O-])C(Cl)(Cl)Cl` (stereo unspecified) the figure was 0.238.
For `c1ccc(C2NCc3ccccc3-n3cccc32)cc1` (stereo unspecified), the z-score stood at -0.239.
`O=C(C1CCN(S(=O)(=O)c2ccccc2)CC1)N1CCC2(CC1)OCCO2` returned a z-score of 0.255.
With `O=C(Nc1ccc(Cl)cc1)O/N=C(\c1ccccc1)c1ccccn1` the figure was -0.375.
The compound `CCOC(=O)C1C2NC(=O)N(Cc3ccccc3)C1(C)Oc1c(OC)cccc12` (stereo unspecified) showed a z-score of 0.0221.
On to `Cc1nn(Cc2ccccc2)c(C)c1C=C1C(=O)NC(=S)NC1=O`, for which the z-score was -0.287.
`Cc1ccc(-c2nc(N(C)C3CCN(C)CC3)c3ccccc3n2)cc1`: the z-score came to 2.91.
Turning to `CC(=NCC1CCCO1)c1c(O)n(-c2ccc(Cl)cc2)c(=O)[nH]c1=O` (stereo unspecified), the z-score is -1.18.
For `Cn1cccc1/C=C1\C(=O)NC(=O)N(CCC2=CCCCC2)C1=O`, the z-score turned out to be -0.117.
For `COC(=O)c1ccccc1-n1c(C)nc2ccccc2c1=O`, the z-score is -0.159.
With `COc1ccc(-n2c(=O)[nH]c3ccccc3c2=O)cc1` the figure was 0.343; with `CC(C)N1C(=O)/C(=C/C=C/c2ccco2)C(=O)N(Cc2ccco2)C1=O`, 6.08 (active); with `N#Cc1c(Cl)nc(Cl)c2c1CCN(Cc1ccccc1)C2`, -0.608.
Compound `COc1ccc(C2NCc3ccc4c(c3-n3cccc32)OCO4)cc1O` (stereo unspecified) had a z-score of 2.45.
`Clc1cccc(N2CCNCC2)c1Cl`: the z-score was 0.654.
Consider `O=C(c1cc([N+](=O)[O-])ccc1N1CCNCC1)N1CCOCC1`, for which the z-score is -0.253.
For `CC(C)CCn1c(=O)c(C(=O)Nc2ccccc2S(N)(=O)=O)c(O)c2ccccc21`, the z-score is 2.
Turning to `CCN1C(=O)C(=Cc2cc(C)n(C3CC3)c2C)C(=O)N(CC)C1=S`, the z-score was -0.0808.
In the case of `CC(=O)Nc1ccc(OC(=O)c2ccccc2N)cc1`, the z-score is 0.06.
Consider `CCOC(=O)c1c(C)n(CCN2CCN(C)CC2)c2ccc(OC)cc12`, for which the z-score was 1.21.
In the case of `O=C(COc1ccc(Cl)cc1)NC1CN2CCC1CC2` (stereo unspecified), the z-score was -0.215.
With `O=C(NC(=C(Cl)Cl)P(=O)(c1ccccc1)c1ccccc1)c1ccccc1` the figure was -0.29.
On to `CC(=O)N1CC(=O)Nc2ccc(Cl)cc2C1c1ccc(F)cc1` (stereo unspecified), for which the z-score was determined as -0.284.
On to `CCCCCSc1cc(OC)c(CCN)cc1OC`, for which the z-score is 1.67.
For the compound `O=c1c2ccccc2nc(CSc2ncnc3nc[nH]c23)n1-c1ccc(Cl)c(Cl)c1`, the z-score was -0.202.
As to `Cc1[nH]c2ccccc2c1CCCNC1CCCCC1`, the z-score is 0.385.
In the case of `N=Cc1c(O)n(-c2cccc(Cl)c2)c(=O)[nH]c1=O`, the z-score was 0.745.
Take `O=C(C1CC(c2ccc(Cl)c(Cl)c2)=NO1)N1CCC2(CC1)OCCO2` (stereo unspecified): the z-score was 0.509.
For the compound `CCCCCn1c(=O)c(C(=O)NCc2ccncc2)c(O)c2ccccc21`, the z-score is -1.2.
The compound `N#Cc1ccc(N2CCNCC2)c(F)c1` registered a z-score of 0.268.
On to `CC1=NN(c2ccccc2)C(=O)C1/C=C1\C(=O)NC(=O)N(c2cc(C)cc(C)c2)C1=O` (stereo unspecified), for which the z-score was -0.0364.
The compound `CNC(=O)OCCc1n(C)cc[n+]1C` came in with a z-score of -0.193.
With `O=C(COc1ccc(Cl)cc1)N1CCN(C/C=C/c2ccccc2)CC1` the figure was -0.0408; with `c1ccc(CNCCc2ccc3c(c2)OCO3)nc1`, -0.496.
The value for `COC(=O)C(O)(c1ccc(NC(=S)NC(=O)c2ccccc2)cc1)C(F)(F)F` (stereo unspecified) was 0.443; that for `O=C(c1cc2ccccn2n1)N1CCC2(CC1)OCCO2` was 4 (active); that for `Cn1c(O)c(C=NCc2ccco2)c(=O)n(C)c1=O` was -0.19.
`OC(Cc1ccccc1)(c1ccccc1)C1CN2CCC1CC2` (stereo unspecified) came in with a z-score of 2.
Compound `COc1ccc(CCN(C)Cc2c(F)cccc2F)cc1OC` came in with a z-score of 0.419.
`S=C1CN=C(c2ccccc2)c2cc(Cl)ccc2N1`: the z-score is 4.29 (active).
On to `CCNC(=O)C1OC(n2cnc3c(N)ncnc32)C(O)C1O` (stereo unspecified), for which the z-score was found to be 2.
Regarding `CCOc1cc(C2NCc3ccccc3-n3cccc32)ccc1O` (stereo unspecified), the z-score is 1.71.
As for `CCCCn1c(O)c(C(CC)=Nc2ccc(OC)cc2OC)c(=O)[nH]c1=O`, the z-score is -1.4.
The compound `Clc1ccc2c(c1)C(c1ccccc1Cl)=NCc1nncn1-2` had a z-score of 1.46.
With `CC/C(=N\Nc1cccc2ccccc12)c1c(O)[nH]c(=O)[nH]c1=O` the figure was -0.114; with `CC(=NCC1CCCO1)c1c(O)n(-c2ccccc2)c(=O)[nH]c1=O` (stereo unspecified), 0.0257.
The value for `CC(C)c1cccc(C(C)C)c1OCCn1ccnc1` was 2.23; that for `CN(C)CCN=Cc1c(O)n(Cc2ccco2)c(=O)[nH]c1=O` was 0.184.
Consider `CCCCn1c(C)c(C(=O)OCC)c2c(CN3CCOCC3)c(O)ccc21`, for which the z-score was 4.12 (active).
In the case of `CC(Cc1ccccc1Sc1ccc(O)cc1)N(C)C` (stereo unspecified), the z-score was found to be 1.64.
The value for `c1ccc2c(CNC3CCCCC3)c[nH]c2c1` was 4.16 (active).
With `CC(=NCCC(c1ccccc1)c1ccccc1)c1c(O)n(C)c(=O)n(C)c1=O` the figure was -0.488.
As to `CCC(CC)C1C(C#N)=C(N)Oc2c1c(=O)oc1ccccc21` (stereo unspecified), the z-score was -0.103.
In turn, `N#Cc1cc(F)c(N2CCNCC2)cc1Cl` returned a z-score of 2.17.
For the compound `O=C(Cn1c(=S)[nH]c2ccccc2c1=O)N1CCC2(CC1)OCCO2`, the z-score stood at 0.264.
For `CN(C)C(=O)Oc1ccc(OC(=O)N(C)C)cc1`, the z-score was 0.415.
In turn, `CCCCN1C(=O)NC(=O)/C(=C/c2cnc(SC)nc2)C1=O` gave a z-score of -0.221.
Take `CN1CCN(Cc2ccc(Br)s2)CC1`: the z-score amounted to 0.759.
In the case of `Fc1ccc(NC2=NCCS2)cc1Cl`, the z-score was 4.82 (active).
As to `CCC(=NCCCN(CC)CC)c1c(O)n(C2CCCCC2)c(=O)[nH]c1=O`, the z-score was -0.25.
Consider `Cc1ccc(OP(=O)(NCc2ccccc2)Oc2ccc(C)cc2)cc1`, for which the z-score was -0.00664.
As for `O=C(c1ccccc1F)c1cn(Cc2ccccc2)c2ccccc12`, the z-score was -0.253.
The value for `O=C(c1cc(S(=O)(=O)N2CCCCC2)ccc1F)N1CCC2(CC1)OCCO2` was -0.0595.
The value for `CCCCn1c(O)c(C(C)=NCCCn2ccnc2)c(=O)[nH]c1=O` was 2.03; that for `CCOc1ccc(N=Cc2c(O)n(C(C)(C)C)c(=O)[nH]c2=O)cc1` was -0.283.
In turn, `CSCc1nnc2n1-c1ccc(Cl)cc1C(c1ccccc1)=NC2` showed a z-score of -0.724.
On to `CCN(CC)c1ccc(N=Cc2c(O)n(-c3ccc(Cl)cc3)c(=O)[nH]c2=O)cc1`, for which the z-score is 0.126.
Consider `C/C(=N\Nc1ccccc1)c1c(O)n(C)c(=O)n(C)c1=O`, for which the z-score is 3.74 (active).
With `CC(C(N)=O)N1CC(c2ccc(Cl)cc2)CC1=O` (stereo unspecified) the figure was -0.161; with `CN(C)CC1CSCCC1(O)c1ccccc1` (stereo unspecified), 0.409; with `C=CCn1c(O)c(/C=C2/C=CC=N2)c(=O)[nH]c1=O`, -0.219.
Turning to `CCC(=O)OC1(c2cccc(C)c2)CC(C)N(C)CC1C` (stereo unspecified), the z-score was determined as 0.852.
With `O=C(C1CCCN(c2nnc(-n3cccc3)s2)C1)N1CCC2(CC1)OCCO2` (stereo unspecified) the figure was 0.546; with `COc1ccc(CCNC(=O)COC(=O)Cc2ccccc2)cc1`, -0.0964.
With `S=C1CN=C(c2ccccc2Cl)c2cc(Cl)ccc2N1` the figure was 14.6 (active); with `CCn1c(P(C)(=O)O)nc2ccccc21`, -0.338.
Consider `CN1/C(=C\C=C\C2=[N+](C)c3ccc4ccccc4c3C2(C)C)C(C)(C)c2ccccc21`, for which the z-score was 5.85 (active).
As for `C=CCOC(=O)C1=C(C)OC(N)=C(C(=O)OCC)C12C(=O)N(CC(N)=O)c1ccccc12` (stereo unspecified), the z-score is -0.605.
`O=C1CN=C(c2ccccc2)c2ccccc2N1Cc1ccc(C(F)(F)F)cc1` yielded a z-score of 0.646.
For the compound `OC(c1ccccc1)(c1ccccc1)c1ccncc1`, the z-score was -0.0666.
Take `Clc1ccc2c(c1)C(c1ccccc1Cl)=NCc1nnc(N3CCN(CCSc4ccccc4)CC3)n1-2`: the z-score was -0.487.
Take `CCCCc1nc(N2CCNCC2)c(C#N)c2c1CSC(C)(C)C2`: the z-score was found to be 2.01.
As to `Cc1ccccc1C1=NCC(=S)Nc2ccc(Cl)cc21`, the z-score is 4.39 (active).
In the case of `CN1C(=O)NC(=O)C2(Cc3ccccc3N3CCOCC32)C1=O` (stereo unspecified), the z-score is -0.307.
Take `O=[N+]([O-])c1cc2c(cc1CNCCc1ccc3c(c1)OCO3)OCO2`: the z-score is 0.309.
Turning to `CC(C)OC12Oc3ccccc3C=C1N1CCC2CC1` (stereo unspecified), the z-score is 1.77.
`CCN1CC=C(c2c[nH]c3ccccc23)CC1` yielded a z-score of 2.05.
With `Cc1ccc(-n2c(/C=C/c3ccc4c(c3)OCO4)nc3ccccc3c2=O)cc1` the figure was -0.143.
With `CCOC(=O)N(C)c1ccc(C(O)(C(=O)OCC)C(F)(F)F)cc1` (stereo unspecified), the z-score was -0.0433.
Turning to `O=C(COc1ccccc1)N1CCN(C/C=C/c2ccccc2)CC1`, the z-score is 0.702.
The value for `O=C(c1ccccc1F)c1cn(CC(=O)N2CCCCC2)c2ccccc12` was -0.152.
Turning to `O=C1C2CCCN2C(c2cccc(Cl)c2)N1c1ccccn1` (stereo unspecified), the z-score is -0.498.
The value for `CCN(CC)Cc1c[nH]c2ccccc12` was -0.122.
`CC(C)NC(C)C(=O)C12CC3CC(CC(C3)C1)C2` (stereo unspecified) showed a z-score of 0.115.
For `CCCCCCN=C(C)c1c(O)n(CCCC)c(=O)[nH]c1=O`, the z-score came out at -2.32.
On to `OC12Oc3ccccc3C=C1N1CCC2CC1` (stereo unspecified), for which the z-score came out at 2.17.
The value for `CCCCN1C(=O)/C(=C/C=C/c2ccco2)C(=O)NC1=S` was 0.136; that for `CC1(C)CN2C(c3ccc(Cl)cc3)N2C1` (stereo unspecified) was 0.161; that for `CCN(CC)c1ccc(CN2CC=C(c3ccc(F)cc3)CC2)cc1` was 0.0485.
Turning to `Cn1c(O)c(C=NCCN2CCNCC2)c(=O)n(C)c1=O`, the z-score was -0.337.
Turning to `Cc1ccc(Cc2c(C)nc3nc(SCC(=O)N4CCC5(CC4)OCCO5)nn3c2C)cc1`, the z-score was -0.0184.
As for `C1=C(c2c[nH]c3ccccc23)CCNC1`, the z-score was 1.29.
The value for `Cc1ccc(N2C(=O)NC(=O)/C(=C\c3ccsc3)C2=O)cc1C` was -0.165; that for `CCN1CCN(c2ncnc3ccc(Br)cc23)CC1` was 0.327; that for `CCCCCCCSc1cc(OC)c(CCNC)cc1OC` was 2.15.
With `CCOC(C(=O)OCCC[N+](C)(CC)CC)(c1ccccc1)c1ccccc1`, the z-score is 0.315.
`C[N+]1=C(/C=C/Nc2ccccc2)C(C)(C)c2ccccc21` displayed a z-score of -1.45.
`CN1CCN(Cc2nnc3n2-c2ccc(Cl)cc2C(c2ccccc2)=NC3)CC1` gave a z-score of -0.238.
For the compound `CC(NC1CCCCC1)C(O)C12CC3CC(CC(C3)C1)C2` (stereo unspecified), the z-score came out at 2.39.
The value for `Cc1ccccc1C(O)(Cc1ccccc1)C1CN2CCC1CC2` (stereo unspecified) was -0.323.
With `CCN(c1ccc(C(O)(C(=O)OC)C(F)(F)F)cc1)S(=O)(=O)c1ccc(C)cc1` (stereo unspecified) the figure was 1.21; with `CCC(COC(=O)NC)NC(=O)Oc1cccc(C)c1` (stereo unspecified), -0.336.
For `CCC(C)N1C(=O)/C(=C/c2ccc3c(c2)CCN3CCCCl)C(=O)NC1=S` (stereo unspecified), the z-score was -0.358.
With `CC1=NN(c2ccccc2)C(=O)C1/C=C1/C(=O)NC(=O)N(c2cccc(C)c2)C1=O` (stereo unspecified), the z-score was determined as -0.395.
The value for `CN(C)P1(N(C)C)=Nc2c(c(N)nn2C)C(c2ccccc2)=N1` was 1.2.
